# Assay results published in PubChem BioAssay (NCATS).
# Records with an inconclusive call do not appear. Calls of active or inactive are those of the source. The call rests on the fitted dose curve; in most records, active means well fitted inhibition curve with a large enough effect; inconclusive means small, poorly fitted or top-dose-only effect; inactive means flat fitted curve, though single readings scatter.
# System: astro (control astrocytes)
# Assay: Drug repurposing screens with cells derived from glioblastoma tumor samples (AID 1345199); further: nearly all actives have a fitted effect of over 40% in size
# Details: viability, ATP luminescence, 48 h; series mostly up to 45.9 µM; activity, negative = cell killing: at the top concentration
# Outline: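 Primary testing used CD133+ neurospheres from four GBM patients, seven concentrations, 48 h exposure and ATP-based viability; confirmation added three slower-growing patient lines.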
# On the % scale 0 is the no-effect control and ±100 the full control effect.
row,SMILES,"activity, negative = cell killing"
1,CN(C(=O)CCCOc1ccc2[nH]c(=O)ccc2c1)C1CCCCC1,-29.5% (inactive)
2,NC(=O)N1c2ccccc2C=Cc2ccccc21,-18.1% (inactive)
3,CCCN(CCC)CCc1cccc2c1CC(=O)N2,-12.2% (inactive)
4,CCc1c(C)[nH]c2c1C(=O)C(CN1CCOCC1)CC2 (configuration not stated),-19.1% [at 21.2 µM] (inactive)
5,C[C@]12CCC(=O)C=C1CC[C@@H]1[C@@H]2C(=O)C[C@@]2(C)[C@H]1CC[C@]2(O)C(=O)CO,-10.1% (inactive)
6,COc1cc(Cc2cnc(N)nc2N)cc(OC)c1OC,-2.66% (inactive)
7,N[C@@H](COP(=O)(O)O)C(=O)O,-8.6% (inactive)
8,CN1CCN(CC(=O)N2c3ccccc3C(=O)Nc3cccnc32)CC1,-6.87% (inactive)
9,CC(=O)Nc1nnc(S(N)(=O)=O)s1,-9.35% (inactive)
10,CC(C)NCC(O)c1cc(O)cc(O)c1 (configuration not stated),-16.3% (inactive)
11,CCCCNc1c(C(=O)OCC)c(C)nc2c1cnn2CC,-18.1% (inactive)
12,CN(C)C/C=C(/c1ccc(Br)cc1)c1cccnc1,-17.4% (inactive)
13,CO[C@@]1(NC(=O)CSCC#N)C(=O)N2C(C(=O)O)=C(CSc3nnnn3C)CS[C@@H]21,-5.01% (inactive)
14,CCN1CCc2nc(N)oc2CC1,-15.9% (inactive)
15,C[C@]12CCC(=O)C=C1CC[C@@H]1[C@@H]2CC[C@@]2(C)[C@H]1CC[C@]2(O)C(=O)CO,-14% (inactive)
16,CCN(CC)CC(=O)Nc1c(C)cccc1C,-19.8% (inactive)
17,Cc1nc2ccccn2c(=O)c1CCN1CCC(C(=O)c2ccc(F)cc2)CC1,-23% (inactive)
18,c1ccc2c(c1)CCCC2C1=NCCN1 (configuration not stated),-20.8% (inactive)
19,CCCNC(C)C(=O)Nc1ccccc1C (configuration not stated),-18.7% (inactive)
20,O=C(O)CP(=O)(O)O,-12.6% (inactive)
21,CN1C[C@H](C(=O)N[C@]2(C)O[C@@]3(O)[C@@H]4CCCN4C(=O)[C@H](Cc4ccccc4)N3C2=O)C[C@@H]2c3cccc4[nH]cc(c34)C[C@H]21,-24.2% (inactive)
22,Cc1nnc(SCC2=C(C(=O)O)N3C(=O)[C@@H](NC(=O)Cn4cnnn4)[C@H]3SC2)s1,-10.3% (inactive)
